# According to PubChem BioAssay (NCI):
# This is part of a sample that, as a whole, favours compounds with a hit. Of some 79,000 tested, about 15% had one in any assay. Values without a mark were called inactive. Activity calls are given as the source filed them. Rule as the data show it: active = growth inhibition above about 70%; inactive = the rest.
# How the values were obtained:
# [1] = NCI Yeast Anticancer Drug Screen. Data for the wt1 strain (AID 149);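 also: 0% = growth of vehicle-treated wt1 cultures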; settings: S. cerevisiae wt1 strain (SPY 50644) growth inhibition, active compounds read high
# Outline: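 wt1 yeast, compound-treated; % growth inhibition vs vehicle control.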
# [2] = NCI Yeast Anticancer Drug Screen. Data for the rad50EPP+ strain (AID 151);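 also: 0% = growth of vehicle-treated control cultures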; settings: S. cerevisiae rad50 mutant strain, active compounds read high
# Outline: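 Measured: growth inhibition of rad50EPP+ yeast. Reference: vehicle-treated controls. Screen uses strains with defined genetic alterations in DNA damage repair or cell cycle control.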
# [3] = NCI Yeast Anticancer Drug Screen. Data for the mgt1 strain (AID 153); settings: S. cerevisiae mgt1 mutant growth inhibition, active compounds read high
# Outline: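 Compounds were applied to mgt1 mutant yeast, and growth was then compared against vehicle-treated control cultures to give percent inhibition.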
# [4] = NCI Yeast Anticancer Drug Screen. Data for the rad50 strain (AID 155);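 also: 0% = growth of vehicle-only cultures of the same strain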; settings: S. cerevisiae rad50 strain growth inhibition, active compounds read high
# Outline: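 Genetically altered yeast (DNA repair pathway); compound treatment; growth inhibition vs vehicle ctrl.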
# [5] = NCI Yeast Anticancer Drug Screen. Data for the mec2-1 strain (AID 157); settings: S. cerevisiae mec2-1 strain, active compounds read high
# Outline: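 Compounds were applied to mec2-1 yeast cells. Their growth was then compared with that of vehicle-treated cultures to give growth inhibition.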
# [6] = NCI Yeast Anticancer Drug Screen. Data for the rad14 strain (AID 159);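 also: 0% = growth of vehicle-treated control cultures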; settings: S. cerevisiae rad14 strain growth inhibition, active compounds read high
# Outline: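 Test compounds were applied to a repair-deficient yeast strain. Its growth was then compared with that of cultures given vehicle alone, and inhibition was expressed relative to those controls.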
# [7] = NCI Yeast Anticancer Drug Screen. Data for the sgs1 mgt1 strain (AID 161);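 also: 0% = growth of cultures given vehicle only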; settings: S. cerevisiae sgs1 mgt1 strain, active compounds read high
# Outline: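 This yeast growth screen uses a strain with defined DNA-repair lesions; compound-treated growth is compared with vehicle-treated growth.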
# [8] = NCI Yeast Anticancer Drug Screen. Data for the CLN2oe strain (AID 163);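 also: 0% = growth of vehicle-only control cultures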; settings: S. cerevisiae CLN2oe strain, active compounds read high
# Outline: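 Cells of an engineered yeast line with disturbed cell-cycle regulation are treated with compound. Inhibition of growth is then calculated relative to the vehicle-treated reference.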
# [9] = NCI Yeast Anticancer Drug Screen. Data for the cln2 rad14 strain (AID 165);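 also: 0% = growth equal to vehicle treated cultures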; settings: S. cerevisiae cln2 rad14 strain, active compounds read high
# Outline: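 Strain: cln2 rad14 yeast, altered in cell cycle control and DNA damage repair. Read-out: growth inhibition vs vehicle.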
# [10] = NCI Yeast Anticancer Drug Screen. Data for the bub3 strain (AID 167); settings: S. cerevisiae bub3 mutant strain, active compounds read high
# Outline: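 Yeast carrying a defined mutation is treated with each compound, and growth is compared with that of vehicle-exposed cells to give inhibition.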
# [11] = NCI Yeast Anticancer Drug Screen. Data for the wt2 strain (AID 169);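 also: 0% = growth of vehicle-treated yeast cultures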; settings: S. cerevisiae wt2 strain growth inhibition, active compounds read high
# Outline: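 Growth of compound-treated yeast is measured and expressed as inhibition relative to vehicle-only controls.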
# [12] = NCI Yeast Anticancer Drug Screen. Data for the mlh1 strain (AID 171);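 also: 0% = growth of vehicle-treated control cultures of the same strain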; settings: S. cerevisiae mlh1 strain growth inhibition, active compounds read high
# Outline: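 Test agents were incubated with yeast bearing a defined DNA damage repair or cell cycle control alteration; values are growth inhibition normalised to vehicle-treated cultures.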
# [13] = NCI Yeast Anticancer Drug Screen. Data for the sgs1 strain (AID 173);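 also: 0% = growth of vehicle-only control cultures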; settings: S. cerevisiae sgs1 mutant, active compounds read high
# Outline: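 Strain with an altered DNA repair or cell cycle pathway exposed to compound. Growth then measured. Value = inhibition versus vehicle control.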
# [14] = NCI Yeast Anticancer Drug Screen. Data for the mlh1 rad18 strain (AID 175); settings: S. cerevisiae mlh1 rad18 strain growth inhibition, active compounds read high
# Outline: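 A repair-deficient yeast strain is exposed to test compound, and growth is scored relative to vehicle-treated controls.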
# [15] = NCI Yeast Anticancer Drug Screen. Data for the rad18 strain (AID 177); settings: S. cerevisiae rad18 mutant growth inhibition, active compounds read high
# Outline: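 DNA-repair-defective yeast; compound treatment; growth inhibition scored against vehicle.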
# [16] = at 5.0 µM (retest, dose inferred, filed as 0.5)
# [17] = at 50.0 µM (retest, dose inferred, filed as 5.0)
compound,measurement,setting,value
O=S(=O)(O)c1ccc2c(N=Nc3c(O)ccc4ccccc34)cccc2c1,growth inhibition,[1]; at 1.2 µM,0%
same,growth inhibition,[1]; at 3.7 µM,1%
same,growth inhibition,[1]; at 11.0 µM,21%
same,growth inhibition,[1]; at 33.0 µM,50%
same,growth inhibition,[1]; at 100.0 µM,71% (active)
same,growth inhibition,[2]; at 1.2 µM,-3%
same,growth inhibition,[2]; at 3.7 µM,-1%
same,growth inhibition,[2]; at 11.0 µM,17%
same,growth inhibition,[2]; at 33.0 µM,35%
same,growth inhibition,[2]; at 100.0 µM,39%
same,growth inhibition,[3]; at 1.2 µM,0%
same,growth inhibition,[3]; at 3.7 µM,0%
same,growth inhibition,[3]; at 11.0 µM,12%
same,growth inhibition,[3]; at 33.0 µM,37%
same,growth inhibition,[3]; at 100.0 µM,66%
same,growth inhibition,[4]; at 1.2 µM,4%
same,growth inhibition,[4]; at 3.7 µM,14%
same,growth inhibition,[4]; [16],26%
same,growth inhibition,[4]; at 11.0 µM,56%
same,growth inhibition,[4]; at 33.0 µM,71% (active)
same,growth inhibition,[4]; [17],82% (active)
same,growth inhibition,[4]; at 50.0 µM,91.8% (active)
same,growth inhibition,[4]; at 100.0 µM,85% (active)
same,growth inhibition,[5]; at 1.2 µM,1%
same,growth inhibition,[5]; at 3.7 µM,6%
same,growth inhibition,[5]; [16],3%
same,growth inhibition,[5]; at 11.0 µM,20%
same,growth inhibition,[5]; at 33.0 µM,38%
same,growth inhibition,[5]; [17],48%
same,growth inhibition,[5]; at 50.0 µM,83.3% (active)
same,growth inhibition,[5]; at 100.0 µM,84% (active)
same,growth inhibition,[6]; at 1.2 µM,1%
same,growth inhibition,[6]; at 3.7 µM,1%
same,growth inhibition,[6]; at 11.0 µM,20%
same,growth inhibition,[6]; at 33.0 µM,40%
same,growth inhibition,[6]; at 100.0 µM,80% (active)
same,growth inhibition,[7]; [16],-1%
same,growth inhibition,[7]; [17],70% (active)
same,growth inhibition,[7]; at 50.0 µM,83.2% (active)
same,growth inhibition,[8]; at 1.2 µM,-1%
same,growth inhibition,[8]; at 3.7 µM,-4%
same,growth inhibition,[8]; at 11.0 µM,-3%
same,growth inhibition,[8]; at 33.0 µM,14%
same,growth inhibition,[8]; at 100.0 µM,74% (active)
same,growth inhibition,[9]; [16],0%
same,growth inhibition,[9]; [17],-11%
same,growth inhibition,[9]; at 50.0 µM,32.5%
same,growth inhibition,[10]; at 1.2 µM,-2%
same,growth inhibition,[10]; at 3.7 µM,-1%
same,growth inhibition,[10]; [16],0%
same,growth inhibition,[10]; at 11.0 µM,23%
same,growth inhibition,[10]; at 33.0 µM,59%
same,growth inhibition,[10]; [17],55%
same,growth inhibition,[10]; at 50.0 µM,93.8% (active)
same,growth inhibition,[10]; at 100.0 µM,75% (active)
same,growth inhibition,[11]; at 1.2 µM,-1%
same,growth inhibition,[11]; at 3.7 µM,0%
same,growth inhibition,[11]; at 11.0 µM,13%
same,growth inhibition,[11]; at 33.0 µM,37%
same,growth inhibition,[11]; at 100.0 µM,74% (active)
same,growth inhibition,[12]; at 1.2 µM,4%
same,growth inhibition,[12]; at 3.7 µM,4%
same,growth inhibition,[12]; at 11.0 µM,17%
same,growth inhibition,[12]; at 33.0 µM,4%
same,growth inhibition,[12]; at 100.0 µM,70% (active)
same,growth inhibition,[13]; at 1.2 µM,2%
same,growth inhibition,[13]; at 3.7 µM,11%
same,growth inhibition,[13]; at 11.0 µM,47%
same,growth inhibition,[13]; at 33.0 µM,67%
same,growth inhibition,[13]; at 100.0 µM,77% (active)
same,growth inhibition,[14]; [16],9%
same,growth inhibition,[14]; [17],80% (active)
same,growth inhibition,[14]; at 50.0 µM,87.9% (active)
same,growth inhibition,[15]; at 1.2 µM,4%
same,growth inhibition,[15]; at 3.7 µM,33%
same,growth inhibition,[15]; at 11.0 µM,77% (active)
same,growth inhibition,[15]; at 33.0 µM,87% (active)
same,growth inhibition,[15]; at 100.0 µM,92% (active)
O=[N+]([O-])c1cccc2nc3ccccc3c(NCCC[N+]3([O-])CCOCC3)c12,growth inhibition,[1]; at 1.2 µM,-78%
same,growth inhibition,[1]; at 3.7 µM,5%
same,growth inhibition,[1]; at 11.0 µM,16%
same,growth inhibition,[1]; at 33.0 µM,47%
same,growth inhibition,[1]; at 100.0 µM,87% (active)
same,growth inhibition,[2]; at 1.2 µM,6%
same,growth inhibition,[2]; at 3.7 µM,19%
same,growth inhibition,[2]; at 11.0 µM,42%
same,growth inhibition,[2]; at 33.0 µM,79% (active)
same,growth inhibition,[2]; at 100.0 µM,92% (active)
same,growth inhibition,[3]; at 1.2 µM,1%
same,growth inhibition,[3]; at 3.7 µM,5%
same,growth inhibition,[3]; at 11.0 µM,17%
same,growth inhibition,[3]; at 33.0 µM,55%
same,growth inhibition,[3]; at 100.0 µM,85% (active)
same,growth inhibition,[4]; at 1.2 µM,37%
same,growth inhibition,[4]; at 3.7 µM,65%
same,growth inhibition,[4]; [16],37%
same,growth inhibition,[4]; at 11.0 µM,88% (active)
same,growth inhibition,[4]; at 33.0 µM,94% (active)
same,growth inhibition,[4]; [17],92% (active)
same,growth inhibition,[4]; at 50.0 µM,83.4% (active)
same,growth inhibition,[4]; at 100.0 µM,95% (active)
same,growth inhibition,[5]; at 1.2 µM,7%
same,growth inhibition,[5]; at 3.7 µM,41%
same,growth inhibition,[5]; [16],9%
same,growth inhibition,[5]; at 11.0 µM,89% (active)
same,growth inhibition,[5]; at 33.0 µM,97% (active)
same,growth inhibition,[5]; [17],98% (active)
same,growth inhibition,[5]; at 50.0 µM,82.8% (active)
same,growth inhibition,[5]; at 100.0 µM,97% (active)
same,growth inhibition,[6]; at 1.2 µM,38%
same,growth inhibition,[6]; at 3.7 µM,87% (active)
same,growth inhibition,[6]; at 11.0 µM,96% (active)
same,growth inhibition,[6]; at 33.0 µM,98% (active)
same,growth inhibition,[6]; at 100.0 µM,97% (active)
same,growth inhibition,[7]; [16],73% (active)
same,growth inhibition,[7]; [17],93% (active)
same,growth inhibition,[7]; at 50.0 µM,79.6% (active)
same,growth inhibition,[8]; at 1.2 µM,-15%
same,growth inhibition,[8]; at 3.7 µM,-13%
same,growth inhibition,[8]; at 11.0 µM,10%
same,growth inhibition,[8]; at 33.0 µM,55%
same,growth inhibition,[8]; at 100.0 µM,91% (active)
same,growth inhibition,[9]; [16],86% (active)
same,growth inhibition,[9]; [17],98% (active)
same,growth inhibition,[9]; at 50.0 µM,94.6% (active)
same,growth inhibition,[10]; at 1.2 µM,-9%
same,growth inhibition,[10]; at 3.7 µM,-13%
same,growth inhibition,[10]; [16],-6%
same,growth inhibition,[10]; at 11.0 µM,-9%
same,growth inhibition,[10]; at 33.0 µM,14%
same,growth inhibition,[10]; [17],75% (active)
same,growth inhibition,[10]; at 50.0 µM,34.4%
same,growth inhibition,[10]; at 100.0 µM,84% (active)
same,growth inhibition,[11]; at 1.2 µM,-3%
same,growth inhibition,[11]; at 3.7 µM,-1%
same,growth inhibition,[11]; at 11.0 µM,3%
same,growth inhibition,[11]; at 33.0 µM,34%
same,growth inhibition,[11]; at 100.0 µM,93% (active)
same,growth inhibition,[12]; at 1.2 µM,1%
same,growth inhibition,[12]; at 3.7 µM,5%
same,growth inhibition,[12]; at 11.0 µM,21%
same,growth inhibition,[12]; at 33.0 µM,62%
same,growth inhibition,[12]; at 100.0 µM,92% (active)
same,growth inhibition,[13]; at 1.2 µM,63%
same,growth inhibition,[13]; at 3.7 µM,79% (active)
same,growth inhibition,[13]; at 11.0 µM,85% (active)
same,growth inhibition,[13]; at 33.0 µM,89% (active)
same,growth inhibition,[13]; at 100.0 µM,93% (active)
same,growth inhibition,[14]; [16],71% (active)
same,growth inhibition,[14]; [17],98% (active)
same,growth inhibition,[14]; at 50.0 µM,94.5% (active)
same,growth inhibition,[15]; at 1.2 µM,95% (active)
same,growth inhibition,[15]; at 3.7 µM,95% (active)
same,growth inhibition,[15]; at 11.0 µM,96% (active)
same,growth inhibition,[15]; at 33.0 µM,97% (active)
same,growth inhibition,[15]; at 100.0 µM,95% (active)
